Each structure is given as a SMILES string. Several values for one entry are separate records, joined by “and”; a condition that tells them apart may be missing. Equal values may be shown once. A number with no mark means an inactive call. Inconclusive results are not listed. Activity calls are given as the source filed them.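 Rule for the calls, unless noted: active = compounds whose dose series gives a full or clear partial fitted curve of increased nuclear translocation; inconclusive = weak partial curve or effect only at the top dose; inactive = no dose-dependent translocation response.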

3',5'-cyclic-AMP phosphodiesterase 4B (Homo sapiens), sequence (Q07343 whole entry, looked up): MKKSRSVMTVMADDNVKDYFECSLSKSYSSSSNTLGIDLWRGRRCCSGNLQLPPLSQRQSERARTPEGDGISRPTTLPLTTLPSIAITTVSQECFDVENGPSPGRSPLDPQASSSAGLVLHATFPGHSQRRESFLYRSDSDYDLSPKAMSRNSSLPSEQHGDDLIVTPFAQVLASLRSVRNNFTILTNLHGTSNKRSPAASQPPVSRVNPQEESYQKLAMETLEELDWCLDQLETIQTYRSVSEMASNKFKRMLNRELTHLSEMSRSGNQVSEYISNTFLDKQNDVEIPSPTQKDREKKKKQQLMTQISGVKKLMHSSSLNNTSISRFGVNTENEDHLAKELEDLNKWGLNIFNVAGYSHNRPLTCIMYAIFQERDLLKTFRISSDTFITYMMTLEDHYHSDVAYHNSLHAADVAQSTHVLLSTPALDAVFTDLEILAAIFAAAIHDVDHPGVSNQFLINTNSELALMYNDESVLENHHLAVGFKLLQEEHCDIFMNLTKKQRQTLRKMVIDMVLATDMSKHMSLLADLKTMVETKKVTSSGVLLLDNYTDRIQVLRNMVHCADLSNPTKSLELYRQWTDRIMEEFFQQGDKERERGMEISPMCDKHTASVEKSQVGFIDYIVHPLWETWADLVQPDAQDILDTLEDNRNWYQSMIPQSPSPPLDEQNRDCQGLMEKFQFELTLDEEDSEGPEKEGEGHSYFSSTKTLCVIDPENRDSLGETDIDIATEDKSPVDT

For one assay, the target named is Glucocorticoid receptor (Homo sapiens) (UniProt P04150). The assay is described as follows: GR-GFP Redistribution (AID 450). Note: potency is the fitted concentration of half-maximal effect. The conditions noted are these: U2OS GR-GFP nuclear translocation, laser cytometry, 2 h.
Glucocorticoid receptor (Homo sapiens), sequence (P04150 whole entry, looked up): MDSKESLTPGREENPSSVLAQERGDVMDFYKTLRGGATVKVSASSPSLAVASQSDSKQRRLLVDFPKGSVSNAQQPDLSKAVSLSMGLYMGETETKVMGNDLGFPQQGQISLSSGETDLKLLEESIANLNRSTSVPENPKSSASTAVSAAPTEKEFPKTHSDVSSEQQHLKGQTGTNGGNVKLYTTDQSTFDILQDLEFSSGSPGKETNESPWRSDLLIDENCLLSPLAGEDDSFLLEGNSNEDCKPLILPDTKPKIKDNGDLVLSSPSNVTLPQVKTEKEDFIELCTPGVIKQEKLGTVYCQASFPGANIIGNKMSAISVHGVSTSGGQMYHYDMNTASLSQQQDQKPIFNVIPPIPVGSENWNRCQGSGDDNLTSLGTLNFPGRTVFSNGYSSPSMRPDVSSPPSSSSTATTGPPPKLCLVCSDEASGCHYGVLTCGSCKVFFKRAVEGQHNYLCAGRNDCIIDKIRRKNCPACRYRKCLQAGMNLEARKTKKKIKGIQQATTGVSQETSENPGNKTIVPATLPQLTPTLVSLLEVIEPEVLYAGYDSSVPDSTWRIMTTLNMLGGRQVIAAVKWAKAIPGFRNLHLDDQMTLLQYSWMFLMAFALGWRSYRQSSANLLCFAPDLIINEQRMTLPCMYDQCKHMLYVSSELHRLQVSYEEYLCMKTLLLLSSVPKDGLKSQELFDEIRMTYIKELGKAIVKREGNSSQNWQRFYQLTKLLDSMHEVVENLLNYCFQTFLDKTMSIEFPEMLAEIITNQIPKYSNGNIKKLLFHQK
Consider `COc1cc2ncnc(Nc3cccc(Br)c3)c2cc1OC`, for which the Potency is over 46 µM.
Still for that read-out and setting: as for `c1coc(CNc2ncnc3nc[nH]c23)c1`, the figure is > 20.6 µM and > 46 µM; as for `COc1ccc([C@@H]2CNC(=O)C2)cc1OC1CCCC1`, > 46 µM and > 20.6 µM.
As to `CN(N=O)C(=O)N[C@H]1C(O)OC(CO)[C@@H](O)[C@H]1O` (stereo not given in full), the Potency was over 46 µM.
Take `Nc1nc2c(c(=O)[nH]1)N(C=O)[C@H](CNc1ccc(C(=O)N[C@@H](CCC(=O)O)C(=O)O)cc1)CN2`: the Potency is over 20.6 µM.
Consider `COc1cc2c(cc1OC)[C@@H]1C(=O)c3ccc4c(c3O[C@@H]1CO2)C=CC(C)(C)O4`, for which the Potency is over 46 µM.
Consider `O=c1c(O)c(-c2ccc(O)c(O)c2)oc2cc(O)ccc12`, for which the Potency is over 46 µM.
Still for that read-out and setting: as for `COc1cc2c(cc1O)CCC1C2CC[C@@]2(C)C1CC[C@@H]2O` (stereo not given in full), the figure is over 46 µM; as for `CCOC(=O)C1=C(C)NC(=S)NC1c1cccc(O)c1` (stereo not given), over 46 µM; as for `CN(C)CC[C@H](c1ccc(Cl)cc1)c1ccccn1`, > 46 µM and > 20.6 µM.
`CC(Oc1ccc(O)cc1)(P(=O)(O)O)P(=O)(O)O`: the Potency is over 46 µM.
The same measure, in the same setting: in the case of `COc1ccc2c(c1OC)C(=O)OC2[C@H]1c2c(cc3c(c2OC)OCO3)CCN1C` (stereo not given in full) it was > 46 µM and > 20.6 µM; in that of `O=C(O)C=Cc1ccc(Cn2ccnc2)cc1`, over 46 µM.
`CC(C)[C@H](CO)Nc1nc(Nc2cccc(Cl)c2)c2ncn(C(C)C)c2n1`: the Potency is over 46 µM.

A further assay has the same target. The assay is described as follows: GR-EFC Redistribution (AID 451; calls by dose curve; note: potency is the fitted concentration of half-maximal effect). The settings on record: CHO-K1 GR-EFC translocation, beta-gal luminescence, 2 h. The method in brief: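 CHO-K1 cells stably expressing nuclear-localized β-gal enzyme acceptor and GR fused C-terminally to the enzyme donor fragment; ligand-driven nuclear translocation restores β-gal by complementation. Compounds titrated up to 46 uM final, 2 h at 37 °C; luminescence read.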
Turning to `COc1cc2ncnc(Nc3cccc(Br)c3)c2cc1OC`, the Potency was over 46 µM.
On to `c1coc(CNc2ncnc3nc[nH]c23)c1`, for which the Potency was > 20.6 µM and > 46 µM.
As for `COc1ccc([C@@H]2CNC(=O)C2)cc1OC1CCCC1`, the Potency was > 46 µM and > 20.6 µM.
`CN(N=O)C(=O)N[C@H]1C(O)OC(CO)[C@@H](O)[C@H]1O` (stereo not given in full): the Potency is over 46 µM.
As to `Nc1nc2c(c(=O)[nH]1)N(C=O)[C@H](CNc1ccc(C(=O)N[C@@H](CCC(=O)O)C(=O)O)cc1)CN2`, the Potency was over 20.6 µM.
`COc1cc2c(cc1OC)[C@@H]1C(=O)c3ccc4c(c3O[C@@H]1CO2)C=CC(C)(C)O4`: the Potency was over 46 µM.
Regarding `O=c1c(O)c(-c2ccc(O)c(O)c2)oc2cc(O)ccc12`, the Potency was over 46 µM.
Regarding `COc1cc2c(cc1O)CCC1C2CC[C@@]2(C)C1CC[C@@H]2O` (stereo not given in full), the Potency is over 46 µM.
On to `CCOC(=O)C1=C(C)NC(=S)NC1c1cccc(O)c1` (stereo not given), for which the Potency is over 46 µM.
The same measure, in the same setting: in the case of `CN(C)CC[C@H](c1ccc(Cl)cc1)c1ccccn1` it was > 46 µM and > 20.6 µM.
On to `CC(Oc1ccc(O)cc1)(P(=O)(O)O)P(=O)(O)O`, for which the Potency is over 46 µM.
In the case of `COc1ccc2c(c1OC)C(=O)OC2[C@H]1c2c(cc3c(c2OC)OCO3)CCN1C` (stereo not given in full), the Potency was > 46 µM and > 20.6 µM.
The same measure, in the same setting: as for `O=C(O)C=Cc1ccc(Cn2ccnc2)cc1`, the figure is over 46 µM; as for `CC(C)[C@H](CO)Nc1nc(Nc2cccc(Cl)c2)c2ncn(C(C)C)c2n1`, over 46 µM.

In the next assay the target is 3',5'-cyclic-AMP phosphodiesterase 4B (Homo sapiens) (UniProt Q07343). The assay is described as follows: qHTS Assay for Inhibitors of PDE-IV (AID 607; active = well fitted activation curve with a large enough effect in the main read-out, with a control signal flat, not every such curve was filed as active; note: % of control where 0% means no effect). The conditions noted are these: HEK293 ACTOne CNG channel cells, membrane potential fluorescence; series mostly up to 22.9 µM; activation (PDE inhibition): at the top concentration. The method in brief:
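Live HEK293 cells with a modified cyclic nucleotide-gated (CNG) channel report intracellular cAMP via membrane-potential dye fluorescence (ex 535/em 590 nm). Endogenous PDE-IV was targeted. Compounds were tested at up to 22.9 uM final; RO 20-1724 100 uM served as control.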
Turning to `c1coc(CNc2ncnc3nc[nH]c23)c1`, the molecule was called inactive.
As for `CCN1CCN(C(=O)N[C@H](C(=O)N[C@@H]2C(=O)N3C(C(=O)O)=C(CSc4nnnn4C)CS[C@@H]23)c2ccc(O)cc2)C(=O)C1=O`, the “activation (PDE inhibition)” value was -2.08%.
In the case of `CN(N=O)C(=O)N[C@H]1C(O)OC(CO)[C@@H](O)[C@H]1O` (stereo not given in full), the “activation (PDE inhibition)” value was -63.9%.
The same measure, in the same setting: as for `Nc1nc2c(c(=O)[nH]1)N(C=O)[C@H](CNc1ccc(C(=O)N[C@@H](CCC(=O)O)C(=O)O)cc1)CN2`, the figure is 1.95%.
For the molecule `O=c1c(O)c(-c2ccc(O)c(O)c2)oc2cc(O)ccc12`, the outcome was inactive.
As for `COc1cc2c(cc1O)CCC1C2CC[C@@]2(C)C1CC[C@@H]2O` (stereo not given in full), the “activation (PDE inhibition)” value is -16.5%.
For the molecule `CN(C)CC[C@H](c1ccc(Cl)cc1)c1ccccn1`, the molecule was called inactive.
As to `CC(Oc1ccc(O)cc1)(P(=O)(O)O)P(=O)(O)O`, the “activation (PDE inhibition)” value is -14.7%.
For the molecule `COc1ccc2c(c1OC)C(=O)OC2[C@H]1c2c(cc3c(c2OC)OCO3)CCN1C` (stereo not given in full), the molecule was called inactive.
As for `O=C(O)C=Cc1ccc(Cn2ccnc2)cc1`, the “activation (PDE inhibition)” value is 2.08%.
In the case of `CC(C)[C@H](CO)Nc1nc(Nc2cccc(Cl)c2)c2ncn(C(C)C)c2n1`, the molecule was classed as inactive.
Take `CN1[C@H]2CC(OC(=O)[C@@H](CO)c3ccccc3)C[C@H]1[C@H]1O[C@H]12` (stereo not given in full): the “activation (PDE inhibition)” value was 17%.

These data come from PubChem BioAssay (NCATS).
